Inconclusive results are not listed. The source made the active and inactive calls. Calls come from the whole dose curve; as a rule, active = well fitted inhibition curve with a large enough effect; inconclusive = small, poorly fitted or top-dose-only effect; inactive = flat fitted curve, though single readings scatter.
% is set by controls: 0 for no effect and ±100 for the full control effect.

The experiment deals with HEK293. In words: Cytotoxic Profiling of Annotated Libraries Using Quantitative High-Throughput Screening (AID 1296008). Note: nearly all actives have a fitted effect of over 60% in size. To be noted: Five cell lines viability, CellTiter-Glo ATP luminescence, 48-72 h; max response: active compounds read low. Put shortly:
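Cytotoxicity was measured as CellTiter-Glo ATP luminescence, read after 10 min at room temperature. Compound treatment of the cells lasted 48 or 72 hr at 37 degrees Celsius in a qHTS format.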
(In general: Cellular ATP, detected with luciferase, serves as a proxy for viable cell number.)
Regarding `C/C(=C\CCC1(C)C2CC3C(C2)C31C)C(=O)O` (centres undefined), the max response is -2.35% (inactive).

For the compound `CCCC1=CC2=C(CO1)C(=O)C(C)(O)C(OC(=O)c1c(C)cc(OC)cc1O)C2` (centres undefined), the max response was -3.53% (inactive). To `COc1cnc(-n2cnc(C)n2)c2[nH]cc(C(=O)C(=O)N3CCN(C(=O)c4ccccc4)CC3)c12` belongs -12.9% (inactive); to `CCCC/C=C\CCCCCc1cc(=O)c2ccccc2n1C`, -7.72% (inactive); to `CCN1CCN(C(=O)N[C@@H](C(=O)N[C@@H]2C(=O)N3[C@@H]2SC(C)(C)[C@@H]3C(=O)O)c2ccccc2)C(=O)C1=O`, -6.17% (inactive). The value for `C[C@@H]1O[C@@H](O[C@@H]2[C@@H](O)[C@H](O[C@H]3[C@H](O[C@H]4CC[C@@]5(C)C(CC[C@]6(C)C5CC=C5[C@@H]7CC(C)(C)CC[C@]7(C(=O)O[C@@H]7O[C@H](CO)[C@@H](O)[C@H](O)[C@H]7O)CC[C@]56C)C4(C)C)O[C@H](C(=O)O)[C@@H](O)[C@@H]3O)OC[C@H]2O)[C@H](O)[C@H](O)[C@H]1O` (some centres undefined) was -0.54% (inactive); that for `COC(=O)C1=COC(O[C@@H]2O[C@H](CO)[C@@H](O)[C@H](O)[C@H]2O)/C(=C\COC(=O)/C=C/c2ccccc2)C1CC(=O)OCCc1ccc(O)cc1` (some centres undefined) was -5.04% (inactive). The value for `C=CC(C)(O)CC/C=C(\C)C1CC=C(C)C(=O)O1` (centres undefined) was -4.28% (inactive); that for `COc1cc(/C=C/C(=O)OC[C@H]2O[C@@H](OC3CC(C)=C(C(=O)O)C(C)(C)C3)[C@H](O)[C@@H](O)[C@@H]2O)cc(OC)c1O` (some centres undefined) was -1.71% (inactive).

The record behind these values is PubChem BioAssay (NCATS).
